The panel holds about 83,000 compounds, 20% with a hit somewhere; the sample as a whole holds those more often.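 Percent growth is the endpoint: 0 to 100 indicates growth inhibition (40 means 60% inhibition), 0 means no net growth, and negative values indicate cell death.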 The source made the active and inactive calls. How the source made its calls: active means growth percent below 10; inactive means the rest.
Legend:
Experiment in all cases: NCI-60 one-dose screen, 48 h (100 = growth as untreated, 0 = no growth, -100 = all killed)
Settings in all cases: 10 µM unless noted
[1] = system: DU-145 prostate
[2] = system: MALME-3M melanoma
[3] = system: MDA-MB-231 breast
[4] = system: RXF 393 renal
[5] = system: SF-268 CNS
[6] = system: SF-295 CNS
[7] = system: SF-539 CNS
[8] = system: UACC-257 melanoma
[9] = system: M14 melanoma
[10] = system: HCT-15 colon
[11] = system: HT29 colon
[12] = system: SNB-19 CNS
[13] = system: U251 CNS
[14] = system: PC-3 prostate
[15] = system: SK-MEL-5 melanoma
[16] = system: UACC-62 melanoma
[17] = system: LOX IMVI melanoma
[18] = system: SK-MEL-28 melanoma
[19] = system: SNB-75 CNS
[20] = system: K-562 leukemia

Measured: growth

CSC1=CC(=O)c2ccccc2C1=O
active: [2] -0.209% | [3] -14.5%
inactive: [1] 95.5% | [4] 98.3% | [5] 69% | [6] 93.7% | [7] 97.1% | [8] 42% | [9] 94.7% | [10] 101% | [11] 103% | [12] 94.2% | [13] 92.2% | [14] 67.3% | [15] 89.4% | [16] 79.7% | [17] 68.5% | [18] 113%

O=S(=O)(OCCO)c1ccccc1
inactive: [1] 112% | [2] 105% | [3] 97.2% | [4] 98.1% | [5] 102% | [6] 93.1% | [7] 106% | [8] 103% | [9] 109% | [10] 103% | [11] 98.9% | [19] 75% | [12] 102% | [13] 106% | [14] 99.3% | [15] 94.4% | [16] 94.2% | [17] 103% | [18] 110%

COc1c(Cl)ccc2c(-c3nc4cc(Cl)c(F)cc4s3)cc(=O)oc12
inactive: [1] 97.1% | [20] 64.9% | [3] 65% | [4] 92.3% | [5] 29.5% | [6] 97.7% | [7] 90% | [8] 91.6% | [9] 95.5% | [19] 69.3% | [12] 96% | [13] 99.1% | [14] 84.3% | [16] 91.7% | [18] 111%
active: [11] 5.31% | [17] -80.2%

CCCCCCCCCCCCCCCC[N+]1(C)CCOCC1
inactive: [1] 28.7% | [6] 19.8% | [8] 49.4% | [19] 11.7% | [15] 40% | [16] 46.9% | [18] 86%
active: [2] -2.82% | [3] -7.42% | [4] -79.9% | [5] -34.5% | [7] -1.77% | [9] 1.49% | [11] 1.36% | [12] -29.1% | [13] -84.8% | [14] -52% | [17] -79%

COC(=O)/C=C1/CCC2C3CCC4=CC(=O)C(Br)CC4(C)C3C(=O)CC12C (configuration not stated)
inactive: [1] 75% | [20] 48.9% | [3] 78% | [4] 59.9% | [5] 95.6% | [6] 95.4% | [7] 97.4% | [9] 59.9% | [19] 70.8% | [12] 78.9% | [14] 53.5% | [15] 57.4% | [16] 73.5% | [17] 38.2% | [18] 94.5%

O=C(c1ccccc1)C(Br)C(Br)c1cccc([N+](=O)[O-])c1 (configuration not stated)
active: [2] -43.1% | [4] -78.8% | [10] -26.6% | [11] -42.4% | [17] -79.4%
inactive: [1] 76% | [3] 59.9% | [5] 72.1% | [6] 88.5% | [7] 38.1% | [8] 19.8% | [9] 34.3% | [19] 80.9% | [12] 82.4% | [13] 17.7% | [14] 67.4% | [15] 77.1% | [16] 81.4% | [18] 63.6%

CN1CCn2c(c(Sc3ccc(C(=O)NO)cc3)c3ccccc32)C1=O
active: [3] -15.2% | [4] -14.4% | [5] -34.9% | [6] -1.68% | [7] -90.8% | [8] -9.93% | [9] -37.7% | [19] -17.2% | [12] -26.4% | [13] -60.5% | [14] -35.2% | [16] -61.4% | [17] -44.2% | [18] -33.4%
inactive: [1] 36.3% | [2] 63.6% | [10] 14.6% | [11] 44.3%

Cn1c2ccc(Cl)cc2c2nn(C(=O)c3ccccc3)c(=O)nc21
inactive: [1] 114% | [20] 110% | [3] 106% | [4] 98.9% | [5] 104% | [7] 99.9% | [8] 128% | [9] 98.9% | [10] 96.7% | [11] 108% | [19] 88.3% | [12] 105% | [13] 103% | [14] 93.2% | [16] 107% | [17] 98.1% | [18] 125%

OC[C@@H](O)[C@@H](O)CO
inactive: [1] 111% | [2] 97.3% | [3] 94.7% | [4] 110% | [5] 108% | [6] 94.7% | [7] 102% | [8] 105% | [9] 106% | [10] 102% | [11] 106% | [19] 100% | [12] 98.3% | [13] 98.7% | [14] 97.2% | [15] 104% | [16] 98.3% | [17] 91.3% | [18] 112%

Oc1ccc2ccccc2c1C1NN=C(c2ccccc2)S1 (configuration not stated)
inactive: [1] 21.1% | [20] 18.6% | [3] 38.7% | [4] 67% | [5] 20.9% | [7] 12% | [19] 41.8% | [12] 23.6% | [13] 19.4% | [14] 27.7% | [15] 11.6% | [17] 13.8% | [18] 23%
active: [6] -8.68% | [8] -6.81% | [9] -8.91%

Brc1ccc(Br)nn1
active: [1] -91% | [2] -91% | [3] -65.6% | [4] -89.8% | [5] -74.4% | [6] -10.9% | [7] -53.1% | [8] -68.4% | [9] -76.4% | [10] -100% | [11] -37.2% | [13] -67.5% | [14] -36.8% | [15] 8.56% | [17] -93.7% | [18] -75.9%
inactive: [19] 37.7% | [12] 17.7% | [16] 31.9%

COc1ccc(OC2=C(C#N)C(=N)N3c4ccccc4Sc4ccccc4C3N2)cc1 (configuration not stated)
inactive: [1] 99.7% | [20] 148% | [3] 60.8% | [4] 78% | [5] 89.2% | [7] 91.5% | [8] 115% | [9] 105% | [10] 105% | [11] 119% | [19] 69% | [12] 97.8% | [13] 105% | [16] 69.6% | [17] 87.4% | [18] 76.4%

CCCCC/C=C\C/C=C/CCCCCCCCNC(=O)Nc1ccc([N+](=O)[O-])cc1
inactive: [1] 47.3% | [2] 82.9% | [3] 77.8% | [4] 113% | [5] 42.5% | [6] 56.4% | [7] 107% | [8] 98.9% | [9] 77.9% | [10] 78% | [11] 60.7% | [19] 103% | [12] 89.6% | [13] 51.3% | [14] 16.3% | [15] 103% | [16] 68.4% | [17] 17.4% | [18] 106%

COc1cccc(OC(=O)c2ccccc2)c1OC(=O)c1ccccc1
inactive: [1] 87.7% | [20] 37.4% | [3] 75.4% | [4] 86.3% | [5] 72.4% | [6] 83.6% | [7] 92% | [8] 87% | [9] 47.5% | [10] 70.9% | [19] 55.3% | [12] 73.5% | [13] 49.2% | [14] 77% | [15] 56.9% | [16] 66% | [17] 63% | [18] 84.7%

COc1ccc(Nc2[nH]n(C3=Nc4ccccc4Sc4ccccc43)c(=O)c2C#N)cc1
inactive: [1] 67% | [20] 51.9% | [3] 51.2% | [4] 59.3% | [5] 67.2% | [7] 45.6% | [8] 36.3% | [9] 55.9% | [10] 49.3% | [19] 67.3% | [12] 73.5% | [13] 67% | [14] 41.4% | [16] 32.8% | [17] 54.6% | [18] 64.7%

CC1=C(C/C=C(\C)CCC[C@H](C)CCC[C@H](C)CCCC(C)C)C(=O)c2ccccc2C1=O
inactive: [1] 120% | [2] 102% | [3] 106% | [4] 119% | [5] 108% | [6] 101% | [7] 96.4% | [8] 98.2% | [9] 104% | [10] 104% | [11] 105% | [19] 95.1% | [12] 101% | [13] 98.5% | [14] 98.2% | [15] 112% | [16] 105% | [17] 96.4% | [18] 128%

O=C(O)C[C@H](O)C[C@H](O)/C=C/c1c(C2CC2)nc2ccccc2c1-c1ccc(F)cc1
inactive: [1] 113% | [2] 104% | [4] 63.5% | [5] 31.9% | [6] 22.9% | [7] 81.2% | [8] 95.5% | [9] 90.8% | [10] 46.5% | [11] 107% | [19] 103% | [12] 74.9% | [13] 42.8% | [14] 26.9% | [15] 67.6% | [16] 19.5% | [17] 34.5% | [18] 113%
active: [3] -47.7%

Source: PubChem BioAssay (NCI)
